± gives the standard deviation.
test system: MILI (PIWIL2) piRISC loaded with L1MC piRNA (26 nt); assay: pre-steady-state target cleavage rate (min^-1); guide: L1MC piRNA 5'p-UAACUAAAUACUAUGCAAGCUGUAGG; higher = faster piRNA-guided slicing of the target; conditions: auxiliary factor: none (no GTSF1)
In short: (§1)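 A transcribed, DNA-blocked target RNA library (0.1 nM) and 1 nM active affinity-purified piRISC bearing one synthetic guide were incubated in HEPES–potassium acetate buffer at 33 °C for 0–8 or 0–960 min, either with or without 500 nM GTSF1 partner protein. Uncleaved targets were sequenced, normalised to depth and to weakly complementary targets, and pooled over three trials, with k3 capped at 0.0001 min^-1. The pre-steady-state cleavage rate was derived with a burst-and-steady-state fit.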

Row | Sequence | pre-steady-state target cleavage rate
1 | UCCUGCUACAGCUUGCAUAGUAUUUAGUCA | 0.00397 ± 0.0022
2 | UCCUGGAUCAGAUUGCAUAGUAUUUAGUUA | 0.00667 ± 0.002
3 | UCCUGCUACAGCUUGCAUAGUGAUUUAGUUA | 0.00369 ± 0.0028
4 | UCCUCCUACGCUUGCAUAGUAUUUAGUUA | 0.0071 ± 0.0018
5 | UCCUGGAACAGCUUUCAUAGUAUUUAGUUA | 0.00688 ± 0.0024
6 | UCCUGCUACAGCUUGCUUAGUAAUUAGUUA | 0.00332 ± 0.0026
7 | UCCUGCAACAGCUAGCAUAGUAUUUAGUUA | 0.0104 ± 0.0028
8 | UCCUGGAACAGCUUGGCAUAGUAUUUAGUUA | 0.00632 ± 0.0027
9 | UCCUCCUACAGGAUGCAUAGUAUUUAGUUA | 0.00736 ± 0.0024
10 | UCCUGGAUGUCCUUGUAUAGUAUUUAGUUA | 0.0121 ± 0.0026
11 | UCCUCCUACAGCUUGCAUAGUUAUUUAGUUA | 0.00383 ± 0.0024
12 | UCCUCCUACUGCUUGCAUAGUAAUUAGUUA | 0.00554 ± 0.0017
13 | UCCUGCUACAGCAUGCUUAGUAUUUAGUUA | 0.00606 ± 0.0028
14 | UCCUGCUACAGCUUGCAUAGUAUUUAUGUUA | 0.00699 ± 0.0022
15 | UCCUCCUACAGCUUGCAUAGUAUUUGAGUUA | 0.00484 ± 0.0026
16 | UCCUGGUACAGCAUGCAUAGUAUUAAGUUA | 0.0046 ± 0.003
17 | UCCUCCUACAGCUUGCAUAGUACUUAGUUA | 0.00759 ± 0.002
18 | UCCUCCUAGAGCUUGCAUAGUAUUUAGUUA | 0.00656 ± 0.0021
19 | UCCUGGUUCAGCUUGCAAAGUAUUUAGUUA | 0.0176 ± 0.0038
20 | UCCUGGUACAGCUUGCAUAGUAGUUUAGUUA | 0.00833 ± 0.003

Row | Sequence | pre-steady-state target cleavage rate
21 | UCCUGCUACAGCAUGCAUUGUAUUUAGUUA | 0.00734 ± 0.0026
22 | UCCUCCUCACAGCUUGCAUAGUAUUUAGUUA | 0.0102 ± 0.0027
23 | UCCUGCAACAGCUUGCAUAGUAAUUAGUUA | 0.00709 ± 0.0027
24 | UCCUCCUACAACUUGCAUAGUAUUUAGUUA | 0.0079 ± 0.0018
25 | UCCUGGAUGUCCUUGCAUAGUAUUUAUUUA | 0.00292 ± 0.0029
26 | UCCUGCUACAGCAAGCAUAGUAUUUAGUUA | 0.00524 ± 0.0031
27 | UCCUGGAUGUGCUUACAUAGUAUUUAGUUA | 0.0117 ± 0.0028
28 | UCCUGGAUCAGCUUGCAUAGUAUUGUAGUUA | 0.00992 ± 0.0032
29 | UCCUGGAUCAGCUUGCAUCGUAUUUAGUUA | 0.00789 ± 0.0027
30 | UCCUCCUACAGACUUGCAUAGUAUUUAGUUA | 0.00669 ± 0.0021
31 | UCCUGCUACAGCUUGCAUUGUAUUUACUUA | 0.00348 ± 0.0023
32 | UCCUGGAACAGGUUGCAUAGUAUUAAGUUA | 0.00415 ± 0.0022
33 | UCCUGGAUCACCUUGCAAAGUAUUUAGUUA | 0.0045 ± 0.0025
34 | UCCUGGUACAGCUAGGAUAGUAUUUAGUUA | 0.00723 ± 0.0022
35 | UCCUGCUUCAGCUAGCAUAGUAUUUAGUUA | 0.00715 ± 0.0018
36 | UCCUGGAUGUGCUUGCAUAGUGUUUAGUUA | 0.00396 ± 0.0032
37 | UCCUGGAACAGCUUGCUUAGUAUUUUGUUA | 0.00339 ± 0.0024
38 | UCCUGGAACAGCUUGCAUAGUAUCUAGUUA | 0.00512 ± 0.0024
39 | UCCUCCUACAGCUUGUAUAGUAUUUAGUUA | 0.00822 ± 0.0025
40 | UCCUCCUAGAGCUUGCUUAGUAUUUAGUUA | 0.00563 ± 0.0022

test system: EfPiwi piRISC loaded with L1MC piRNA (26 nt); assay: pre-steady-state target cleavage rate (min^-1); auxiliary factor: 500 nM Ephydatia muelleri Gtsf1; guide: L1MC piRNA 5'p-UAACUAAAUACUAUGCAAGCUGUAGG; MIWI and MILI are mouse PIWI proteins and EfPiwi is from a freshwater sponge; tags in brackets are library labels; higher = faster piRNA-guided slicing of the target; conditions: not given
In short: as §1

Row | Sequence | pre-steady-state target cleavage rate
41 | UCCUGCUACAGCUUGCAUAGUAUUUAGUCA | 0.00386 ± 0.0017
42 | UCCUGGAUCAGAUUGCAUAGUAUUUAGUUA | 0.0613 ± 0.011
43 | UCCUGCUACAGCUUGCAUAGUGAUUUAGUUA | 0.00289 ± 0.0028
44 | UCCUCCUACGCUUGCAUAGUAUUUAGUUA | 0.0821 ± 0.021
45 | UCCUGGAACAGCUUUCAUAGUAUUUAGUUA | 0.00631 ± 0.0025
46 | UCCUGCUACAGCUUGCUUAGUAAUUAGUUA | 0.0139 ± 0.0051
47 | UCCUGCAACAGCUAGCAUAGUAUUUAGUUA | 0.0145 ± 0.004
48 | UCCUGGAACAGCUUGGCAUAGUAUUUAGUUA | 0.0094 ± 0.0031
49 | UCCUCCUACAGGAUGCAUAGUAUUUAGUUA | 0.0467 ± 0.011
50 | UCCUGGAUGUCCUUGUAUAGUAUUUAGUUA | 0.00424 ± 0.0024
51 | UCCUCCUACAGCUUGCAUAGUUAUUUAGUUA | 0.00556 ± 0.0031
52 | UCCUCCUACUGCUUGCAUAGUAAUUAGUUA | 0.0119 ± 0.0043
53 | UCCUGCUACAGCAUGCUUAGUAUUUAGUUA | 0.0122 ± 0.0038
54 | UCCUGCUACAGCUUGCAUAGUAUUUAUGUUA | 0.00419 ± 0.0019
55 | UCCUCCUACAGCUUGCAUAGUAUUUGAGUUA | 0.00541 ± 0.0025
56 | UCCUGGUACAGCAUGCAUAGUAUUAAGUUA | 0.00442 ± 0.002
57 | UCCUCCUACAGCUUGCAUAGUACUUAGUUA | 0.013 ± 0.0053
58 | UCCUCCUAGAGCUUGCAUAGUAUUUAGUUA | 0.0186 ± 0.0054
59 | UCCUGGUUCAGCUUGCAAAGUAUUUAGUUA | 0.0681 ± 0.019
60 | UCCUGGUACAGCUUGCAUAGUAGUUUAGUUA | 0.0074 ± 0.0029

Row | Sequence | pre-steady-state target cleavage rate
61 | UCCUGCUACAGCAUGCAUUGUAUUUAGUUA | 0.0119 ± 0.0032
62 | UCCUCCUCACAGCUUGCAUAGUAUUUAGUUA | 0.191 ± 0.046
63 | UCCUGCAACAGCUUGCAUAGUAAUUAGUUA | 0.00951 ± 0.0021
64 | UCCUCCUACAACUUGCAUAGUAUUUAGUUA | 0.0806 ± 0.024
65 | UCCUGGAUGUCCUUGCAUAGUAUUUAUUUA | 0.00464 ± 0.0036
66 | UCCUGCUACAGCAAGCAUAGUAUUUAGUUA | 0.0176 ± 0.0059
67 | UCCUGGAUGUGCUUACAUAGUAUUUAGUUA | 0.0113 ± 0.0041
68 | UCCUGGAUCAGCUUGCAUAGUAUUGUAGUUA | 0.00652 ± 0.0027
69 | UCCUGGAUCAGCUUGCAUCGUAUUUAGUUA | 0.00918 ± 0.0028
70 | UCCUCCUACAGACUUGCAUAGUAUUUAGUUA | 0.017 ± 0.006
71 | UCCUGCUACAGCUUGCAUUGUAUUUACUUA | 0.00271 ± 0.0027
72 | UCCUGGAACAGGUUGCAUAGUAUUAAGUUA | 0.00329 ± 0.0021
73 | UCCUGGAUCACCUUGCAAAGUAUUUAGUUA | 0.00506 ± 0.0019
74 | UCCUGGUACAGCUAGGAUAGUAUUUAGUUA | 0.00331 ± 0.0017
75 | UCCUGCUUCAGCUAGCAUAGUAUUUAGUUA | 0.0566 ± 0.015
76 | UCCUGGAUGUGCUUGCAUAGUGUUUAGUUA | 0.0123 ± 0.0051
77 | UCCUGGAACAGCUUGCUUAGUAUUUUGUUA | 0.00494 ± 0.0028
78 | UCCUGGAACAGCUUGCAUAGUAUCUAGUUA | 0.0068 ± 0.0027
79 | UCCUCCUACAGCUUGUAUAGUAUUUAGUUA | 0.143 ± 0.033
80 | UCCUCCUAGAGCUUGCUUAGUAUUUAGUUA | 0.0217 ± 0.0064

— the supplement of paper PMC10338343
